Among the data in PubChem BioAssay AID463173 (ICCB-Longwood Screening Facility, Harvard Medical School, 2010) are survival values, retold here.

In all, about 52,000 compounds went through this assay and about 1,700 (3.3%) were called active. The entries come from a sample that favours actives as a whole. Unmarked numbers belong to inactive results. No stated cut-off is given here; in the data, active means survival mostly below about 52% (no sharp cut-off); inactive means mostly above about 56%.

This test relates to Wild type. Kind of test: growth inhibition of S. aureus wild type versus tarO mutant, primary screen, teichoic acid synthesis inhibitors, RN4220, OD600 (AID 463173). Particulars: S. aureus RN4220 wild type/DeltatarO growth, OD600, 18 h, active compounds read low, screened at 18.75 µg/mL (by protocol).
On to `NC(=O)CSc1nnc(COc2ccccc2)n1C1CCCCC1`, for which the survival was 110%.

Regarding `Cc1ccc(S(=O)(=O)N(CC(=O)N2CCC(C(N)=O)CC2)c2ccccc2F)cc1`, the survival is 98%. Consider `Cn1c(C(=O)NCc2ccc(Cl)cc2)cc2c(=O)n(C)c3ccccc3c21`, for which the survival was 120%.

For `O=C1CCCC2=C1C(c1ccc3c(c1)OCO3)c1c([nH]c(=O)[nH]c1=O)N2` (configuration not stated), the survival is 111%. For the compound `COc1ccccc1NC(=O)CCn1nc(-c2ccccc2)c2ccccc2c1=O`, the survival is 4% (active).

Regarding `CCOC(=O)Cn1c(=O)n(CC2CCCO2)c2nc(-c3ccc(C)cc3)nc(C(N)=O)c21` (configuration not stated), the survival is 63%. Consider `COc1ccc(C(Nc2ccccn2)c2ccc3ccc(C)nc3c2O)cc1C` (configuration not stated), for which the survival was 62%. In the case of `CCOc1ccc(NC(=O)C2CCN(S(=O)(=O)c3c(C)noc3/C=C/c3ccco3)CC2)cc1`, the survival is 73%.

As to `O=C(CCn1nc(-c2ccccc2)c2ccccc2c1=O)Nc1ccccc1`, the survival is 86%. With `O=C(CSc1ncc(CO)n1Cc1ccc(Cl)cc1)NCc1ccc(F)cc1`, the survival was 14% (active). `CCC1=Nc2cc(C(=O)NCCN(CC)CC)ccc2Sc2ccccc21`: the survival is 93%. For `Clc1ncnc2sc3c(c12)CCCC3`, the survival was 108%.

On to `COc1ccc(N(C(=O)COc2ccc(Br)cc2)S(=O)(=O)c2ccc(C)cc2)cc1`, for which the survival is 87%. On to `CSc1cccc(NC(=O)C2CCN(S(=O)(=O)c3ccc4[nH]c(=O)ccc4c3)CC2)c1`, for which the survival was 101%. Regarding `CCOC(=O)c1c(C)[nH]c(C)c1S(=O)(=O)N1CCC(C(=O)NCc2ccc(C)cc2)CC1`, the survival was 71%. `CSc1nnc2c(n1)OC(c1cccc(O)c1Cl)Nc1ccccc1-2` (configuration not stated): the survival was 71%. With `Cc1ccccc1CN1CCCN(CC(=O)Nc2ccc3c(c2)OCCO3)S1(=O)=O`, the survival is 72%. `Cc1ccc(C(=O)CSc2nc(-c3ccccc3)nc3c2CCCC3)c(C)c1`: the survival is 58%. In the case of `O=C(Nc1ccc(Br)cc1)c1ccc(F)c(S(=O)(=O)NC2CCCCCC2)c1`, the survival is 56%. To `CCOC(=O)c1c(-c2ccccc2)csc1NC(=O)c1cc(-c2cccc(OC)c2)on1` belongs 72%; to `COc1cccc(CNS(=O)(=O)c2cnc(N)nc2)c1`, 57%.

As for `Cc1ccc(CNC(=O)c2cc3ccc4cccnc4c3[nH]2)cc1`, the survival is 0% (active). As for `O=S1(=O)c2ccccc2N(Cc2ccc(Cl)cc2)c2ccccc21`, the survival was 129%. On to `Cc1cc(C)n(-c2nc3ccccc3nc2Nc2ccc(C(C)C)cc2)n1`, for which the survival was 5% (active). Turning to `COc1ccc(-c2nnc(SCC(=O)Nc3cccc(C(F)(F)F)c3)nc2-c2ccc(OC)cc2)cc1`, the survival was 79%. To `COc1ccccc1CCNC(=O)c1cccn1-c1nnc(N2CCCCC2)s1` belongs 87%; to `Cc1ccccc1C(=O)Nc1nc2c(s1)CC(C(C)(C)C)CC2` (configuration not stated), 124%. For `CCOC(=O)c1c(C)oc2nc(C)nc(Nc3ccc(C)c(Cl)c3)c12`, the survival is 80%. With `COc1ccc(-c2cccc(NS(=O)(=O)c3ccc(C)s3)c2)nn1`, the survival is 91%. To `Cc1ccc(-c2c3c(=O)n(C)c(=O)n(C)c3c3n2-c2ccccc2NC3c2ccc(C)cc2O)cc1` (configuration not stated) belongs -8% (active); to `Cc1ccc(CCNC(=O)C2COc3ccccc3C2)cc1` (configuration not stated), 88%; to `CCc1ccc(NC(=O)CN2C(=O)C3(SCC(=O)N3c3ccc(F)c(F)c3)c3ccccc32)cc1` (configuration not stated), 125%.

Turning to `Cc1ccc(N2CC(c3nc4ccccc4n3CCC3CCCCC3)CC2=O)cc1` (configuration not stated), the survival is 80%. As to `CCOC(=O)C1CCC(CN(Cc2cccc(Br)c2)S(=O)(=O)c2ccc(Cl)cc2)CC1` (configuration not stated), the survival was 90%.

Turning to `COc1cccc(CNC(=O)c2ccc3c(c2)c(C)c(C)n3Cc2ccccc2)c1`, the survival was 72%. Consider `COc1ccc(/C=C\c2onc(C)c2S(=O)(=O)N2CCC(C(=O)Nc3ccccc3OC)CC2)cc1`, for which the survival was 116%. To `O=C(c1ccco1)n1nc(-c2ccc(Cl)cc2)nc1NCc1ccccc1` belongs 74%; to `COc1ccc(OCc2nc3ccccc3n2Cc2ccc(C(C)(C)C)cc2)cc1`, 0% (active). To `O=C(NCc1ccc(F)cc1)c1c2c(nc3ccccc13)C(=O)N(C1CCCCC1)C2` belongs 99%; to `Cc1ccc(Cn2c(CO)cnc2SCC(=O)Nc2ccc(C)c(Cl)c2)cc1`, -6% (active).

For the compound `COc1ccc(CCNC(=O)CCCCn2c(=O)c3ccccc3n(Cc3ccc(Cl)cc3)c2=O)cc1OC`, the survival was 105%. On to `Cc1cc(C)cc(OCC(=O)Nc2c(C(=O)c3ccccc3)oc3ccccc23)c1`, for which the survival was 78%. To `CCc1ccc(NC(=O)CC2C(=O)N(c3ccc(Cl)cc3)C(=O)N2Cc2cccs2)cc1` (configuration not stated) belongs 47%; to `COc1ccc(Cn2c(=O)sc3ccccc32)cc1`, 111%.

Take `CCOC(=O)N1c2ccccc2Sc2ccccc21`: the survival is 95%. With `CCc1ccc(OCC(=O)Nc2ccc3oc(-c4ccc(OC)cc4)nc3c2)cc1`, the survival was 79%.

`O=C(CSc1nc(-c2ccco2)nc2cc(=O)[nH]n12)Nc1ccc(F)cc1`: the survival is 65%. As to `Cc1cc(C)c(S(=O)(=O)Nc2ccc3oc4c(c3c2)CCCC4)cc1C`, the survival is 72%. As to `Cc1cccc(C(=O)Nc2ccccc2OCc2cc(=O)n3cc(C)ccc3n2)c1`, the survival is 47%. With `Cc1nc2c(C(=O)NCCc3ccc(Cl)cc3)cnn2c(C)c1Cc1c(F)cccc1Cl`, the survival was 59%. Take `Cc1nnc(NC(=O)CSc2nccn2Cc2ccc(Cl)cc2)s1`: the survival is 118%. With `CC(C)c1ccc(C2=CC(c3cccc(Cl)c3)n3ncnc3N2)cc1` (configuration not stated), the survival was -3% (active).

On to `Fc1ccc(Nc2c(-c3ccco3)nc3ccccn23)cc1`, for which the survival was 69%.

On to `CCCSc1ncc(Cl)c(C(=O)N(Cc2ccccc2)c2ccc(OC)cc2)n1`, for which the survival was 80%. Regarding `CCOC(=O)c1ccc(Nc2nc3nonc3nc2Nc2cccc(C)c2C)cc1`, the survival is 0% (active).

Regarding `CC(=O)c1sc(NC(=O)c2c(-c3ccccc3)c(-c3ccccc3)nn(C)c2=O)nc1C`, the survival is 54%. Regarding `CCOC(=O)c1c(NC(=O)CCCOc2ccc(Cl)cc2)sc2c1CCC2`, the survival was 20%. For the compound `Cc1noc(-c2ccc(-c3noc(-c4ccc(Cl)cc4)n3)cc2)n1`, the survival was 87%. To `CCC(=O)C1=C(c2ccccc2)N(C(=O)CC)n2c(nnc2-c2ccccc2)S1` belongs -6% (active); to `Cc1oc(-c2ccc(C(=O)Nc3cccc(C(F)(F)F)c3)cc2)nc1CSc1ccccc1`, 57%; to `Fc1ccc(-n2ncc3c(N4CCCCCC4)ncnc32)cc1`, 82%. With `Cc1ccc(Nc2ccc(N3CCN(C(=O)c4ccc([N+](=O)[O-])cc4Cl)CC3)nn2)cc1`, the survival was 129%. For the compound `O=C1C2C3C=CC(C3)C2C(=O)N1c1ccc2c(c1)OCO2` (configuration not stated), the survival is 94%.

As to `COCCN1C(=O)c2[nH]nc(-c3ccccc3O)c2C1c1ccc(OCc2ccccc2)c(OC)c1` (configuration not stated), the survival is 43%.

As to `COc1ccc(OC)c(CNC(=O)CN(c2ccc(C)cc2)S(=O)(=O)N(C)C)c1`, the survival was 80%. Consider `COc1cccc(C2C(C(=O)Nc3ccc(C)cc3C)=C(C)Nc3c(C(=O)Nc4cccc(C)c4)cnn32)c1OC` (configuration not stated), for which the survival was 78%. As for `Cn1c(SCCN2CCCC2)nnc1-c1ccncc1`, the survival is 112%.

For `COC(=O)c1ccccc1NC(=O)C1=C(C)C(=O)OC12CCCCCC2`, the survival is 91%. `COc1cc(C(=O)OCc2cc(=O)n3ccsc3n2)cc(OC)c1OC`: the survival is -4% (active).

For the compound `COc1cccc(Nc2nc3ccc(C)cc3nc2-n2nc(C)cc2C)c1`, the survival was 82%. In the case of `O=S(=O)(c1cccc2nsnc12)N(CCOc1ccccc1)C1CCCCC1`, the survival is 99%. For the compound `O=C(COc1ccccc1)NS(=O)(=O)c1ccc(N=NN2CCOCC2)cc1`, the survival is 105%.

Take `CCN(C(=O)CSc1nc2ccccc2nc1Cc1ccc(F)cc1)c1cccc(C)c1`: the survival is 88%. To `O=C(CSc1nc(-c2ccc(F)cc2)cc(C(F)(F)F)n1)NCCc1ccccc1` belongs 89%. To `COc1cccc(-n2c(SCC(=O)N3CCCCC3)nc3c([nH]c4ccccc43)c2=O)c1` belongs -3% (active); to `CCOc1ccccc1NC(=O)CN1C(=O)C2(SCC(=O)N2c2cccc(F)c2)c2ccccc21` (configuration not stated), 97%; to `CCCCNc1nc2ccccc2c2nc(-c3ccccc3)nn12`, -1% (active). As for `Cc1cc(C)cc(OCCCn2c(CCNC(=O)C3CCCCC3)nc3ccccc32)c1`, the survival is 27% (active). To `CCn1nnc2cc(C(=O)Nc3ccc(OC)cc3)ccc21` belongs 73%.

With `Cc1nc(C)c(C(=O)N/N=C/c2ccc(O)cc2O)cc1C(=O)N/N=C/c1ccc(O)cc1O`, the survival is 108%. As to `Cc1ccc(NCC(=O)N=Nc2c(O)[nH]c3ccccc23)cc1`, the survival was 114%. To `COc1ccc(NC(=O)CSc2nc3ccccc3nc2N2CCCCC2)cc1` belongs 7% (active). Consider `CC(C)NC(=O)CCC(=O)N1Cc2ccccc2Oc2ncccc21`, for which the survival was -2% (active).

On to `CCc1ccc(CNC(=O)C2COc3ccccc3C2)cc1` (configuration not stated), for which the survival is 88%. To `CC1(C)CC(=O)c2cc(C(=O)Nc3ccc(Br)cc3)c(=O)n(-c3ccc(Cl)cc3)c2C1` belongs 74%; to `CC1=C(c2ccc(C)c(C)c2)S(=O)(=O)N=C1N1CCC(C(=O)N2CCC(C)CC2)CC1`, 81%. Consider `Cc1ccc(Sc2c(C)nn(C(=O)COc3ccccc3Br)c2C)cc1`, for which the survival was 90%. For `O=C(CSc1nccn1Cc1ccc(F)cc1)Nc1nc2ccccc2s1`, the survival is 82%. Consider `CCCCNC(=O)c1cccc(-n2c(C)nc3cccnc32)c1`, for which the survival was 73%. Regarding `Cc1ccc2ccc(C(Nc3ccccn3)c3ccccc3)c(O)c2n1` (configuration not stated), the survival was 69%. As for `Cc1ccc(CNS(=O)(=O)c2ccc3c(c2)CC(C)N3C(=O)C2CCC2)cc1` (configuration not stated), the survival is 97%.

In the case of `O=C(NCc1cccc(F)c1)c1cccc(NC(=O)c2nsc3ccccc23)c1`, the survival is 87%.
